The record followed here is PubChem BioAssay.

Activity calls are given as the source filed them.

Assay [1] is described as follows: anti-His antibody binders, primary screen, artefact control for SMM control protein annotation, biochemical, small-molecule microarray, 635 nm fluorescence (AID 1128).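 Further: score merges feature fluorescence with signal-to-noise for each printed compound spot.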 The note with it: anti-His Alexa647 antibody binding, higher = more signal.
Assay [2] deals with Human papillomavirus type 1a E7 protein (residues 1-88). Briefly: HPV1a E7 small-molecule binders, primary screen, biochemical, small-molecule microarray, residues 1-88, 635 nm (AID 1129). The note with it: small-molecule microarray binding, fluorescence 635 nm; higher = more signal.
Assay [3] has as its target Focal adhesion kinase 1 (Homo sapiens) (UniProt Q05397). Briefly: small-molecule microarray binders of FAK, primary screen, biochemical, 635/667 nm fluorescence, BSA, DTT (AID 1130).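 Further: composite of spot emission at 667 nm and signal to noise over triplicate slides.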 Particulars: PTK2 binding, 635 nm fluorescence, higher = more signal.
Assay [4] concerns Fibrinogen (Alexa647-labelled). Briefly: fibrinogen binders on compound microarrays, profiling panel, artefact control for SMM control-protein annotation, biochemical, small-molecule microarray, 635/667 nm fluorescence (AID 1131).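 Further: z-score merges 667 nm fluorescence with per-spot signal-to-noise over triplicate slides.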 Particulars: fibrinogen-A647 binding fluorescence, higher = more signal.
Assay [5] addresses Follistatin (Homo sapiens) (UniProt P19883). In words: follistatin binders on small-molecule microarrays, primary screen, biochemical, small-molecule microarray, 635/667 nm fluorescence (AID 1132). Particulars: FST binding, 635 nm fluorescence, higher = more signal.
The target in assay [6] is Fibroblast growth factor 2 (Homo sapiens) (UniProt P09038). Briefly: FGF2 binders on small-molecule microarrays, primary screen, biochemical, small-molecule microarray, 635/667 nm fluorescence (AID 1133). The note with it: small-molecule microarray binding, FGF2, fluorescence 635/667; higher = more signal.
The nature of assay [7]: mitochondrial membrane potential change in A549 cells, profiling panel, cell-based, JC-1 fluorescence, basal, 24 h, 100 nL (AID 1138).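 Further: A549 lung adenocarcinoma cells under basal conditions with no added stimulus; test concentration not given here.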 Particulars: higher = more signal.
The next assay deals with Lefty1. Briefly: Lefty1 binders on small-molecule microarrays, primary screen, biochemical, small-molecule microarray, 635/667 nm fluorescence (AID 1139). The note with it: small-molecule microarray binding, fluorescence 635/667; higher = more signal.
The subject of assay [8] is wheat germ agglutinin (Triticum aestivum), Alexa647-labelled. Briefly: wheat germ agglutinin binders on compound microarrays, profiling panel, artefact control for SMM control-protein annotation, biochemical, small-molecule microarray, 635/667 nm fluorescence (AID 1140).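 Further: score merges 667 nm feature emission with signal to noise over triplicate slides.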 Particulars: WGA-A647 binding, 635 nm fluorescence, higher = more signal.
The target in assay [9] is Luciferin 4-monooxygenase (Photinus pyralis) (UniProt P08659). Briefly: firefly luciferase enzyme inhibitors, primary screen, biochemical, luminescence, purified enzyme, 2006 set (AID 1141).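 Further: cell-free assay with purified firefly luciferase at 100 ng per well in PBS; test concentration not given here.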 The note with it: SteadyGlo luminescence, 30 min, higher = more signal, called active from +8 up or from −8 down.
Luciferin 4-monooxygenase (Photinus pyralis), sequence (P08659 whole entry, looked up): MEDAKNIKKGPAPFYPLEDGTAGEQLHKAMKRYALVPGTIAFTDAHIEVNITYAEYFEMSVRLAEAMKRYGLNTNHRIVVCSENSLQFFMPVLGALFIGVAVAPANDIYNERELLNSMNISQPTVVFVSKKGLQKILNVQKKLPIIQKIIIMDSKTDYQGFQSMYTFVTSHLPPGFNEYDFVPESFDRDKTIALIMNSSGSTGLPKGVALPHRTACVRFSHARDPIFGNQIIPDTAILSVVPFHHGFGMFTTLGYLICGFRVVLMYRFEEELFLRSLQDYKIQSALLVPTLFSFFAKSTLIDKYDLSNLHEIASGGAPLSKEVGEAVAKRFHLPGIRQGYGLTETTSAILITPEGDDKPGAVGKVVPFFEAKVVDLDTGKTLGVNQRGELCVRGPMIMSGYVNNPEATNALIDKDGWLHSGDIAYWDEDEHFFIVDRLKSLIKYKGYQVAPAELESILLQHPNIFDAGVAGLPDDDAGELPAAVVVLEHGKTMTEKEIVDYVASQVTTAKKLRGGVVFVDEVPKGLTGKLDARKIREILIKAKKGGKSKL

Focal adhesion kinase 1 (Homo sapiens), sequence (Q05397 whole entry, looked up): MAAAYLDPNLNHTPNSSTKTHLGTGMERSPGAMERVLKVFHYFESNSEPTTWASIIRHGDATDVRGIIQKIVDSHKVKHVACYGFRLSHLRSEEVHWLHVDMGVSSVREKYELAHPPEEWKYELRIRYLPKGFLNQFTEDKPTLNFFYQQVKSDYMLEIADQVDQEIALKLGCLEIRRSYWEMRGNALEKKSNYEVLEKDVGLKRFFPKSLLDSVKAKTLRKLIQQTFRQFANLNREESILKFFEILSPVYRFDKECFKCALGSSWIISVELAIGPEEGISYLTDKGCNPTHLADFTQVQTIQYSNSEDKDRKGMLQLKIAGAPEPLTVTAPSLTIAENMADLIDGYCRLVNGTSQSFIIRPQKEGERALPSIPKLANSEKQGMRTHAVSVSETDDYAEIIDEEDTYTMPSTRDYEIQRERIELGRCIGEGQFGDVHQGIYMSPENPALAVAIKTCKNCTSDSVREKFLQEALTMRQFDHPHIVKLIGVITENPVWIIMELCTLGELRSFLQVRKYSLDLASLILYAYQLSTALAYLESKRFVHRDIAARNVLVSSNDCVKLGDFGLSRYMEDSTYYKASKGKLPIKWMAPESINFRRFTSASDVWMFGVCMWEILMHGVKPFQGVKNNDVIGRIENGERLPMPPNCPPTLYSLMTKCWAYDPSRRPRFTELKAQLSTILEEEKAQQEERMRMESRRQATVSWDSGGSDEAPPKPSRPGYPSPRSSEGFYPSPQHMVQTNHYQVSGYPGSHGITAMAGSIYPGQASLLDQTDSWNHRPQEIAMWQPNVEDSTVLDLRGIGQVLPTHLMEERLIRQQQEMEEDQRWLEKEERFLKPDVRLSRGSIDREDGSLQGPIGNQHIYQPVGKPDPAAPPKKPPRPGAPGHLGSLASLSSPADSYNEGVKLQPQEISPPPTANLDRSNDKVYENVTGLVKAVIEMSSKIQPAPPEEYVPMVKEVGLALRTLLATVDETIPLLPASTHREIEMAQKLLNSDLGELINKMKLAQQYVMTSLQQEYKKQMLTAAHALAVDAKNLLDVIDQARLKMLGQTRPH
Follistatin (Homo sapiens), sequence (P19883 whole entry, looked up): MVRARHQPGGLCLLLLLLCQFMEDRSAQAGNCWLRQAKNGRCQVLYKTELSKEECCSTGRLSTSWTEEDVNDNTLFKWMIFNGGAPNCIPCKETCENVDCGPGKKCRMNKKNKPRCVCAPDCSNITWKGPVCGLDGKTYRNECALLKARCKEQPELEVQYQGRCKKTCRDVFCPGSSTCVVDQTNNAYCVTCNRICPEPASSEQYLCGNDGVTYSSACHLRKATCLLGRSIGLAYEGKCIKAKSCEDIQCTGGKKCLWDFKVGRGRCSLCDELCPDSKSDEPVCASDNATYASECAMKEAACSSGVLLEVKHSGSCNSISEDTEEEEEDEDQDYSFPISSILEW
Fibroblast growth factor 2 (Homo sapiens), sequence (P09038 whole entry, looked up): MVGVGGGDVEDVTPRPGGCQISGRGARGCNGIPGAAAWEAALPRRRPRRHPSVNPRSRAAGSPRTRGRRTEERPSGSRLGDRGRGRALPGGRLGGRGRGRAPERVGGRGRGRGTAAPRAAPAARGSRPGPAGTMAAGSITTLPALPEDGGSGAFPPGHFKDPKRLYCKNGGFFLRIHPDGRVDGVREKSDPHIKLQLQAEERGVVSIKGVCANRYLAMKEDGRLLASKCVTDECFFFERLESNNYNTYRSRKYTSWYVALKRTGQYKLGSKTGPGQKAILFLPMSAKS

As for `C=C(COC)C(=O)CC[C@@H](OC(=O)c1cccnc1)c1ccccc1OCCO`, the composite z-score in assay [1] is 2.06; in assay [2], 0.284; in [3], -0.54; in assay [4] it was 0.555; in assay [5] it was 0.974; in assay [6], 1. In addition, the composite z-score in the assay on Lefty1 came out at 0.139; in [8], 0.287. The z-score in assay [7] was -0.0536; in [9], -5.44 (inactive).

As for `C=CCC(OC(C)=O)[C@@H]1[C@@H](N(Cc2cccc3ccccc23)C(=O)Cc2ccc(F)cc2)c2cc(OCCCO)ccc2N1C(=O)c1ccc(-c2ccccc2)cc1` (stereo not given in full), the composite z-score is -0.517 in assay [1]; -0.0075 in assay [2]; 0.365 in assay [3]; 0.674 in [4]; -0.0679 in assay [5]; 0.292 in assay [6]. Moreover, the composite z-score was -0.62 with Lefty1 and 0.507 in assay [8]. Besides, the z-score was 0.577 in assay [7] and -0.403 (inactive) in [9].

With `COc1cc(NN2C(C(O)c3ccccc3)C=CC3C(=O)N(C)C(=O)C32)cc(OC)c1OC` (stereo not given), the composite z-score in assay [1] worked out at 0.981; in assay [2], 1.19; in assay [3] it was 0.681; in assay [4], 0.959; in [5] it was 0.756; in [6] it was 0.216. Besides, the values for the composite z-score (in the assay with Lefty1; in assay [8]) were 0.229 and 1.23, respectively. In addition, the z-score in [7] is -0.109; in assay [9], -1.69 (inactive).

As to `CC(C)OC(=O)CC(=O)CC(O)c1ccc([N+](=O)[O-])cc1` (stereo not given), the composite z-score is 0.42 in assay [1]; 0.304 in assay [2]; -0.0134 in assay [3]; -0.434 in assay [4]; -0.134 in assay [5]; -0.404 in assay [6]. The composite z-score with Lefty1 was -0.006; in assay [8] it was 0.518. Also, the results for the z-score in assay [7] and in assay [9] were 0.276 and 0.419 (inactive), respectively.

Regarding `Cc1ccc(S[C@]2(C(=O)NCC(C)C)CC(=O)N(C3Cc4ccccc4C3)[C@@H]2c2ccc(CO)cc2I)cc1`, the composite z-score in [1] was -0.258; in [2], 0.27; in [3] it was -0.199; in [4], -1.13; in assay [5], -0.615; in assay [6], -1.02. In addition, the composite z-score in the assay with Lefty1 was -1.38; in [8] it was -0.463. In addition, the z-score in assay [7] was -0.244; in [9] it was -0.063 (inactive).

Consider `C=CCC(OC(C)=O)[C@@H]1[C@@H](N(Cc2cccc3ccccc23)C(=O)c2ccc(-c3ccccc3)cc2)c2cc(OCCCO)ccc2N1C(=O)c1ccc(-c2ccccc2)cc1` (stereo not given in full), for which the composite z-score in assay [1] was -0.811; in assay [2] it was 0.488; in assay [3] it was -0.132; in assay [4], -0.123; in [5], 0.353; in assay [6], -0.0952. Moreover, the values for the composite z-score (with Lefty1; in [8]) were 0.0683 and 0.204, respectively. The figures for the z-score in [7] and in [9] were 0.758 and -0.0873 (inactive), respectively.

`CN1C(=O)C2C=CC(C(O)c3ccc(F)cc3)N(NC(=O)OC(C)(C)C)C2C1=O` (stereo not given): the composite z-score in assay [1] was 0.322; in assay [2], 0.878; in assay [3], 0.22; in assay [4], 0.81; in assay [5] it was 0.344; in [6], -0.475. Moreover, the composite z-score in the assay on Lefty1 came to 0.0813; in assay [8] it was 0.381. For the same compound, the z-score in [7] is -0.946; in assay [9] it was -0.507 (inactive).

Consider `C=C(C(=O)CC[C@H](OC(=O)c1ccccc1-c1ccccc1C(=O)O)c1ccccc1OCCO)C(C)C`, for which the composite z-score in [1] was -0.0781; in assay [2], 0.909; in assay [3], 0.0778; in [4], -0.115; in [5] it was 0.991; in assay [6], 1.24. Also, the results for the composite z-score (in the assay with Lefty1; in assay [8]) were 1.01 and 0.423, respectively. Besides, the z-score in assay [7] is 0.743; in assay [9], -1.29 (inactive).

For `COCCCNC(=O)[C@@]1(c2ccc([N+](=O)[O-])cc2)CC(=O)N(C(C)C)[C@@H]1c1ccc(CO)cc1`, the composite z-score in assay [1] was -0.92; in assay [2] it was -0.085; in [3] it was 0.756; in assay [4], -0.779; in assay [5] it was 0.559; in assay [6] it was 0.352. Besides, the composite z-score in the assay with Lefty1 was -0.0938; in assay [8], 0.174. For the same compound, the z-score in [7] is 0.296; in [9], -0.985 (inactive).

Regarding `COc1ccc(C(O)C2C=CC3C(=O)N(c4ccccc4)C(=O)C3N2Nc2ccccc2)cc1` (stereo not given), the composite z-score in [1] amounted to 0.85; in assay [2], 1.08; in [3] it was 0.72; in [4], 1.01; in [5] it was 0.955; in assay [6], 0.0088. For the same compound, the composite z-score in the assay on Lefty1 is 0.817; in [8], 1.1. In addition, the values for the z-score in assay [7] and in [9] were 0.204 and -0.182 (inactive), respectively.

Regarding `C=CCNC(=O)[C@@H]1[C@H]2C(=O)O[C@H](c3ccccc3)[C@H](c3ccccc3)N2[C@H](c2ccc(O)cc2)[C@@]12C(=O)N(C(=O)OCCOC)c1ccc(C#CCCO)cc12`, the composite z-score in [1] is 1.45; in [2], 0.779; in assay [3], 0.863; in assay [4], 0.389; in assay [5], 1.19; in [6] it was 1.25. The values for the composite z-score (in the assay on Lefty1; in assay [8]) were 0.531 and 0.862, respectively. Further, the z-score is 0.703 in assay [7] and -0.52 (inactive) in assay [9].

`COC(=O)[C@@]1(Cc2ccc(OC)cc2)[C@H]2c3cc(C(=O)N4CCCC4)n(Cc4cc(C)n(C)n4)c3C[C@H]2CN1C(=O)c1ccccc1`: the composite z-score in assay [1] is 1.58; in [2] it was 1.17; in assay [3], 2.74; in assay [4], 1.05; in [5] it was -0.326; in [6] it was -0.622. The composite z-score with Lefty1 was -0.801; in assay [8], 1.33. For the same compound, the z-score was 1.16 in assay [7] and 0.769 (inactive) in assay [9].

Take `O=C1C2C=CC(C(O)C=Cc3ccc([N+](=O)[O-])cc3)N(Nc3ccccc3)C2C(=O)N1c1ccccc1` (stereo not given): the composite z-score in [1] was 0.185; in [2] it was 1.2; in assay [3], 0.0142; in [4], 1.02; in [5], 1.24; in [6], 0.0395. The composite z-score with Lefty1 was found to be 0.416; in assay [8], 0.932. The z-score in [7] is -0.0492; in [9], -1.65 (inactive).

Turning to `COCC(=C=CC[C@@H](O)c1ccc(OCCO)cc1)CCO`, the composite z-score in assay [1] is 0.656; in assay [2], 0.529; in assay [3] it was 0.17; in assay [4], -0.97; in assay [5], 1.08; in assay [6] it was 0.517. Further, the composite z-score was 0.993 in the assay with Lefty1 and 1.27 in assay [8]. Besides, the z-score in [7] is 0.721; in assay [9], -0.776 (inactive).
